# Experimental data from PubChem BioAssay (NCATS).
# Records with an inconclusive call do not appear. Entries that show only a call come without a potency. Calls of active or inactive are those of the source. Calls follow the shape of the dose curve; as a rule, active = well fitted inhibition curve with a large enough effect; inconclusive = small, poorly fitted or top-dose-only effect; inactive = flat fitted curve, though single readings scatter.
# Target: Glutathione peroxidase 1 (Homo sapiens) (UniProt P07203)
# Sequence (P07203 whole entry, looked up): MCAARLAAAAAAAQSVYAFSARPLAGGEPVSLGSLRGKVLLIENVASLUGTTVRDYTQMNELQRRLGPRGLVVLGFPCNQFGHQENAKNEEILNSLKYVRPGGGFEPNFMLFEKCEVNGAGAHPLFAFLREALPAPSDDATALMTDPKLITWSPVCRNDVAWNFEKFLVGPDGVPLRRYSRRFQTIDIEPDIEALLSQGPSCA
# Test: Primary qHTS Assay for Inhibitors of Recombinant Selenoprotein Glutathione Peroxidase 1 (GPX1) (AID 1845191); also: nearly all actives have a fitted effect of over 65% in size
# Details: recombinant GPX1, GR-coupled NADPH fluorescence, 15 min; series mostly up to 48.8 µM; activity, negative = inhibition: at the top concentration
# Description: Assay Provider: Elias S.J. Arner MD PhD.
# Department of Medical Biochemistry and Biophysics
# Karolinska Institutet, Solna, Stockholm, Sweden
# Selenoprotein glutathione peroxidases (GPX), like the ubiquitously expressed GPX1 and the ferroptosis modulator GPX4, enact their antioxidant activities by reducing hydroperoxides using glutathione. […] GPX1 and GPX4 inhibitors have thus shown promise as anti-cancer agents. Existing inhibitors are often promiscuous, or modulate GPX activity only indirectly, so novel direct inhibitors identified through screening against GPX1 and GPX4 could be valuable. Here, we developed optimized glutathione reductase (GR)-coupled GPX assays for the biochemical high-throughput screen (HTS) of almost 12,000 compounds with known mechanisms of action. Initial hits were triaged using a GR counter-screen, assessed for isoform specificity using a separate GPX2 assay, and were assessed for general selenocysteine-targeting activity using a thioredoxin reductase (TXNRD1) assay. With this suite of assays, we identified novel GPX1/GPX2- and GPX4-specific inhibitors and can here present a validated pipeline for future discovery research for selenoprotein-targeting agents.
# SEQUENCE No. (e.g., 1, 2, 3, etc.); […] (e.g., Cells, Incubation, Reagent, etc.); VALUE; DESCRIPTION.
# 1; Reagent 1; 3 uL; GPx1 enzyme or no enzyme control in 1536-well, black, solid Greiner assay plate.
# 2; Compound; 25 nL; Kalypsis pin tool (Wako USA) equipped with a 1536-well pin head.
# 3; Incubation; 30 min; room temperature.
# 4; Reagent 2; 1 uL; 10 nM GPX1, 1 mM GSH, 0.5 mM CHP, 0.5 mM NADPH, 100 nM GR, 0.01% BSA substrate
# 5; Detection; Fluorescence; ViewLux microplate reader, excitation 340 nm and emission 450 nm.
# 6; Incubation; 15 min; room temperature.
# 7; Detection; Fluorescence; ViewLux microplate reader, excitation 340 nm and emission 450 nm.
# NOTES (numbers refer to Sequence numbers above)
# 1. 3 uL of 16.66 nM GPX1 and 0.016% BSA in assay buffer (50 mM Tris-HCl, 2 mM EDTA (pH 7.5), 150 mM NaCl) was added to columns 3-48 of 1536-well assay plates using a BioRAPTR Flying Reagent Dispenser (Let's Go Robotics (LGR), Carlsbad, CA). A no-enzyme control (0.01% BSA in TES assay buffer) was added to columns 1-2.
# 2. 25 nL of test compounds and DMSO controls were added to each well with a pin tool (Kalypsys).
# 3. The assay plates were incubated for 30 minutes at room temperature.
# 4. 1 uL of master mix (500 nM glutathione reductase (GR), 5 mM reduced glutathione (GSH), 2.5 mM NADPH in assay buffer) was added. 1 uL of cumene hydroperoxide (CHP) ([2.5 mM] in 50% EtOH) was then added within 5 minutes to initiate the reaction. Final concentrations were: 10 nM GPX1, 1 mM GSH, 0.5 mM CHP, 0.5 mM NADPH, 100 nM GR, 0.01% BSA.
# 5. Initial fluorescence readout (t=0) at 340/450 nm was measured using a ViewLux multimodal detector (PerkinElmer, Waltham, MA).
# 7. Endpoint fluorescence readout (t=15) at 340/450 nm was measured 15 min after room temperature incubation.
Structure (SMILES),outcome,"activity, negative = inhibition",Potency
C=C1C[C@H]2C=Nc3cc(OCCCOc4cc5c(cc4OC)C(=O)N4CC(=C)C[C@H]4C=N5)c(OC)cc3C(=O)N2C1,inactive,,
c1ccc(CNCc2ccc(CN3CCCNCCNCCCNCC3)cc2)nc1,,-2.91% (inactive),
Cc1[nH]cnc1CN1CCN(C(=O)N[C@@H](CC(C)C)C(=O)O)[C@@H](Cc2ccccc2)C1=O,inactive,,
Cn1ncc(NC(=O)c2nc(-c3c(F)cccc3F)sc2N)c1N1CC[C@@H](N)[C@H](F)CC1,,2.69% (inactive),
N[C@@H]1CN(c2c(F)cc3c(=O)c(C(=O)O)cn([C@@H]4C[C@@H]4F)c3c2Cl)CC12CC2,inactive,,
Cc1ccc(NC(=O)c2ccc3c(c2)OCCO3)cc1NC(=O)c1ccc2nc(OCCN3CCCC3)ccc2c1,inactive [at 27.7 µM],,
CO[C@H]1/C=C/O[C@@]2(C)Oc3c(C)c(O)c4c(O)c(c5c(nc6cc(C)ccn65)c4c3C2=O)NC(=O)/C(C)=C\C=C\[C@H](C)[C@H](O)[C@@H](C)[C@@H](O)[C@@H](C)[C@H](OC(C)=O)[C@@H]1C,inactive,,
CC(C)Oc1ccc(-c2nc(-c3cccc4c3CC[C@@H]4NCCO)no2)cc1C#N,inactive,,
C[C@@H](Oc1ccc2[nH]nc(/C=C/c3cnn(CCO)c3)c2c1)c1c(Cl)cncc1Cl,,,inactive
CONC(=O)Nc1ccc(-c2sc3c(c2CN(C)Cc2ccccc2)c(=O)n(-c2ccccc2)c(=O)n3Cc2c(F)cccc2F)cc1,inactive,,
CCN(C(=O)c1ccccc1OC)c1cc2c(cc1N1CCNC[C@H]1C)n(C)c(=O)n2C,inactive,,
COc1cc(OCc2cccc(-c3ccccc3)c2C)cc(OC)c1CN1CCCC[C@H]1C(=O)O,inactive,,
COc1ccc(-n2cnc3cc(C(=O)N4CCCCC4)ccc32)cc1,inactive,,
CC(=O)NCC(=O)N1[C@@H]2CC[C@H]1c1ccc(Nc3ncc(C(F)(F)F)c(NC4CCC4)n3)cc12,inactive,,
Nc1cccc2c1CN([C@H]1CCC(=O)NC1=O)C2=O,inactive,,
Cc1cc(C)c(CNC(=O)c2cc(-c3ccc(N4CCN(C)CC4)nc3)cc3c2c(C)cn3C(C)C)c(=O)[nH]1,,,inactive
COc1cc(-c2cn(C)c(=O)c3cnccc23)cc(OC)c1CN(C)C,inactive,,
Cc1c(C(=O)Nc2ccc(Oc3ccnc4[nH]cc(-c5ccccc5)c34)c(F)c2)c(=O)n(-c2ccc(F)cc2)n1C,inactive,,
Cc1cc(O)cc2c1[C@]1(C)CC[C@H]3C(C)(C)CCC[C@]3(C)[C@H]1C2,,-4.81% [at 4.49 µM] (inactive),
NS(=O)(=O)c1ccc(NC(=S)N2CCN(C/C=C/c3ccccc3)CC2)cc1,inactive,,

Structure (SMILES),outcome,"activity, negative = inhibition",Potency
COc1nc(OCc2cccc(-c3ccccc3)c2C)ccc1CNCCNC(C)=O,inactive,,
CCOc1cc(/C=C2/C(=O)N(c3ccccc3)N=C2C)cc(Cl)c1OCC(=O)OC,inactive,,
CNC(=O)[C@@H](NC(=O)[C@H](CC(C)C)[C@H](O)C(=O)NO)C(C)(C)C,inactive,,
OC1CCC([C@H](O)C[C@H]2c3c(F)cccc3-c3cncn32)CC1 (stereo not given in full),inactive,,
N#C/C(=C1/Nc2ccccc2S1)c1ccnc(OCc2ccc(CN3CCOCC3)cc2)n1,,-15.8% (inactive),
Cc1cnc(NC(=O)c2cc(Oc3cnc(C(=O)N(C)C)nc3)c3cc(C)oc3c2)cn1,,-6.69% (inactive),
O=C(/C=C/C#Cc1cccc(NS(=O)(=O)c2ccccc2)c1)NO,inactive [at 27.7 µM],,
O=C(CCCc1ccc2cccnc2n1)NCc1cc(-c2ccc(F)c(C(F)(F)F)c2)no1,,2.52% (inactive),
Cc1ccc(NS(=O)(=O)c2ccc3c(c2)CCC(=O)N3)cc1C,,-2.98% (inactive),
COc1ccnc2[nH]cc(C(=O)C(=O)N3CCN(C(=O)c4ccccc4)C[C@H]3C)c12,,,inactive
COc1cc(N2CCN(C)CC2)ccc1Nc1ncc2c(n1)N(C)c1ccccc1C(=O)N2C,inactive,,
Nc1ncc(C(=O)NC2CN(C(=O)C3CC3)C2)c2ccc(-c3cccc(F)c3)nc12,inactive,,
Cc1ccc(S(=O)(=O)Nc2cc(-c3ccc(C#N)s3)ccc2C)cc1,,-1.17% (inactive),
Cc1ccc(NS(=O)(=O)c2cccc(C#N)c2)c2[nH]cc(C#N)c12,inactive,,
C[C@H](NC(=O)/C(C#N)=C/c1cccc(Br)n1)c1ccccc1,inactive,,
Cc1nc(C)c(CN2CCN(C(c3ccc(F)cc3)c3ccc(F)cc3)CC2)nc1C,inactive,,
O=C(O)c1ccc(O)c2ncccc12,inactive,,
CCn1c(=O)c(-c2ccc(-c3cncc(C)n3)cc2Cl)cc2cnc(NCCC3CCN(C)CC3)nc21,inactive [at 4.49 µM],,
O=c1oc2c(C3OCCCO3)c(O)ccc2c2c1CNCC2,,-8.74% (inactive),
CN1C(=O)[C@@H](NC(=O)c2cc(Cc3ccccc3)on2)COc2ccccc21,,-11.2% (inactive),
